The values below come from PubChem BioAssay (Tox21).

Several values for one entry are separate records, joined by “and”; a condition that tells them apart may be missing. Identical values can stand only once. Results filed as inconclusive are left out. Where a call stands in place of a potency, no number is given. Some structures have more than one record in an assay (separate samples or runs), and their calls can disagree. Activity calls are given as the source filed them. The call rests on the fitted dose curve; in most records, active means well fitted cell-killing curve with a large enough effect in the repeat runs; inconclusive means weak or mixed curves, or effect the other way; inactive means no such curve, though single readings can be large or run the other way. Positions of bridges follow the written chain, without caps; N, C: chain ends. Non-standard residues stand in square brackets, D forms with d. Residues, ends and D or L forms follow the SMILES beside them. *: point of attachment. Dab(CH2SO3H) = N[C@@H](CCNCS(=O)(=O)O)C(=O)O; X3 = CC[C@@H](C)CCCCC(=O)*; Dab = NCC[C@H](N)C(=O)O
Potency means the concentration at half of the fitted maximal effect.

This assay can be described thus: qHTS assay to identify small molecule antagonists of the thyroid receptor (TR) signaling pathway - cell viability counter screen (AID 743064). Further: nearly all actives have a fitted effect of over 50% in size. To be noted: GH3.TRE-Luc viability, CellTiter-Fluor, 24 h; series mostly up to 70.3 µM. From the text: National Center for Advancing Translational Sciences [NCATS]
NIH Chemical Genomics Center [NCGC]
U.S. Environmental Protection Agency [EPA]
National Institutes of Environmental Health Sciences [NIEHS]
National Toxicology Program [NTP]
U.S. Food and Drug Administration [FDA]
Thyroid receptor (TR), a nuclear hormone receptor, plays an important role in development, proliferation, differentiation, metabolism, brain function, and cardiovascular system. […] To profile the Tox21 10K compound library in TR signaling, a cell-based GH3-TRE-Luc assay (GH3.TRE-Luc cell line, developed by the laboratory of Dr. Albertinka J. Murk, Wageningen University) was used to measure the inhibition of TR. GH3 (rat pituitary tumor) cells stably expressing a TR activity sensor consisting of two TR response elements and a luciferase reporter gene. The cytotoxicity of the Tox21 compound library against the GH3.TRE-Luc cell line was tested in parallel by measuring the cell viability using CellTiter-Fluor assay (Promega, Madison, WI) in the same wells.
Tox21 Assay Protocol Summary:
GH3.TRE-Luc cells were dispensed at 1500 cells/4 uL/well into 1536-well white solid bottom plates using a Multidrop Combi dispenser (Thermo Fisher Scientific Inc., Waltham, MA). After the assay plates were incubated at 37 C for 4 hours, 23 nL of library compound or DMSO controls was transferred to the assay plates by a pintool station (Kalypsys, San Diego, CA), followed by addition of 1 ul of T3 (1 nM, final concentration in the wells) to stimulate TR transactivation. The assay plates were incubated at 37 C for 23.5 h, and then 1 uL of CellTiter-Fluor reagent (Promega, Madision, WI) of measuring cytotoxicity was added to each well using a Bioraptr Flying Reagent Dispenser (FRD) workstation (Beckman Coulter, Indianapolis, IN, USA). The plates were incubated at 37C and 5% CO2 for additional 30 min, and fluorescence intensity was measured by a ViewLux plate reader (PerkinElmer, Shelton, CT).
For orientation: In qHTS, concentration-response curves come from the screen itself.
With `CSCCC(N)C(=O)O` (stereo not given), the Potency result is “inactive”.
For the molecule `C[C@H]1O[C@@H](O[C@H]2CC[C@@]3(C)[C@H](CC[C@@H]4[C@@H]3C[C@@H](O)[C@]3(C)[C@@H](C5=CC(=O)OC5)CC[C@]43O)C2)C[C@H](O)[C@@H]1O[C@H]1C[C@H](O)[C@H](O[C@H]2C[C@H](O)[C@H](O[C@@H]3O[C@H](CO)[C@@H](O)[C@H](O)[C@H]3O)[C@@H](C)O2)[C@@H](C)O1`, the Potency result is “inactive”.
For `N[C@@H](Cc1ccc(O)c(O)c1)C(=O)O`, the Potency entry was “inactive”.
Next, `C/C=C/C1=C(C(=O)O)N2C(=O)[C@@H](NC(=O)[C@H](N)c3ccc(O)cc3)[C@H]2SC1`: “inactive”; `COC(=O)C[C@](O)(CCCC(C)(C)O)C(=O)O[C@@H]1C(OC)=CC23CCCN2CCc2cc4c(cc2[C@H]13)OCO4` (stereo not given in full): 0.0596 µM (active).
Turning to `CC[C@@H](C)CCCCC(=O)N[C@@H](CCNCS(=O)(=O)O)C(=O)N[C@H](C(=O)N[C@@H](CCNCS(=O)(=O)O)C(=O)N[C@H]1CCNC(=O)[C@H]([C@@H](C)O)NC(=O)[C@H](CCNCS(=O)(=O)O)NC(=O)[C@H](CCNCS(=O)(=O)O)NC(=O)[C@H](CC(C)C)NC(=O)[C@@H](CC(C)C)NC(=O)[C@H](CCNCS(=O)(=O)O)NC1=O)[C@@H](C)O` (X3-[Dab(CH2SO3H)]T[Dab(CH2SO3H)][Dab][Dab(CH2SO3H)][dL]L[Dab(CH2SO3H)][Dab(CH2SO3H)]T; lactam 4-C), the Potency result is “inactive”.
Next, `CC(C)Cc1ccc([C@H](C)C(=O)O)cc1`: “inactive”.
To `CCCCCCCCOC(=O)c1cc(O)c(O)c(O)c1` belongs 2.17 µM (active); to `COc1cc(/C=C/C(=O)CC(=O)/C=C/c2ccc(O)c(OC)c2)ccc1O`, 23.7 µM (active) and inactive and 13.8 µM (active).
With `O=P(O)(O)CP(=O)(O)O`, the Potency result is “inactive”.
With `CCOc1ccc([N+](=O)[O-])cc1`, the Potency was 31.1 µM (active).
Take `CCCCC[C@H](O)/C=C/[C@@H]1[C@@H](C/C=C\CCCC(=O)O)[C@@H](O)C[C@H]1O`: the Potency result is “inactive”.
To `CN[C@H](CC(C)C)C(=O)N[C@H]1C(=O)N[C@@H](CC(N)=O)C(=O)N[C@H]2C(=O)N[C@H]3C(=O)N[C@H](C(=O)N[C@@H](C(=O)O)c4cc(O)cc(O)c4-c4cc3ccc4O)[C@H](O)c3ccc(c(Cl)c3)Oc3cc2cc(c3O[C@@H]2O[C@H](CO)[C@@H](O)[C@H](O)[C@H]2O[C@H]2C[C@](C)(N)C(O)[C@H](C)O2)Oc2ccc(cc2Cl)[C@H]1O` (stereo not given in full) belongs “inactive”.
`CC12CCC(C1)C(C)(C)C2=O` (stereo not given): the Potency entry was “inactive”.
`Cc1ccc(C(C)(C)c2ccc(C)cc2)cc1`: the Potency entry is “inactive”.
Next, `Nc1c(CC(=O)O)cccc1C(=O)c1ccccc1`: “inactive”.
In the case of `CCC[C@@H]1C[C@@H](C(=O)N[C@@H]([C@H]2O[C@H](SC)[C@H](OP(=O)(O)O)[C@@H](O)[C@H]2O)[C@H](C)Cl)N(C)C1`, the Potency entry was “inactive”.
`O=P(O)(O)C(O)(Cn1ccnc1)P(=O)(O)O`: the Potency entry is “inactive”.
Next, `C=CC(N)CCC(=O)O` (stereo not given): “inactive”.
Next, `c1ccc(-n2cnnn2)cc1`: “inactive”; `NCC1CCC(C(=O)O)CC1` (stereo not given): “inactive”; `N#Cc1nc(Cl)c(Cl)c(Cl)c1Cl`: 2.43 µM (active).
With `Nc1cc(Cl)c(NC2=NCCN2)c(Cl)c1`, the Potency entry was “inactive”.
Take `C(=C\c1ccncc1)/c1ccccc1`: the Potency entry is “inactive”.
Turning to `Cc1ccc(Cl)c(N)c1Cl`, the Potency result was “inactive”.
On to `NC(N)=NCc1cccc(I)c1`, for which the Potency result was “inactive”.
To `C[C@@H]1O[C@@H](OC[C@H]2O[C@@H](Oc3c(-c4ccc(OCCO)c(OCCO)c4)oc4cc(OCCO)cc(O)c4c3=O)[C@H](O)[C@@H](O)[C@@H]2O)[C@H](O)[C@H](O)[C@H]1O` belongs “inactive”; to `C[C@H](Cc1ccc(O)c(O)c1)[C@@H](C)Cc1ccc(O)c(O)c1`, 9.44 µM (active).
In the case of `CCCOC(=O)c1ccccc1O`, the Potency entry is “inactive”.
For the molecule `CN1CC[C@H](c2c(O)cc(O)c3c(=O)cc(-c4ccccc4Cl)oc23)[C@H](O)C1`, the Potency was 0.211 µM (active).
On to `NC(N)=NCCCCN=C(N)N`, for which the Potency result is “inactive”.
To `CC/C=C\C/C=C\C/C=C\C/C=C\C/C=C\CCCC(=O)O` belongs “inactive”.
Next, `CC[C@@H](C)[C@H](N)C(=O)O`: “inactive”.
Next, `NC(=O)[C@@H]1CCCN1C(=O)[C@H](Cc1cnc[nH]1)NC(=O)[C@@H]1CCC(=O)N1`: “inactive”.
On to `O=C1c2ccccc2CN2C(=O)c3ccccc3CN12`, for which the Potency result is “inactive”.
To `C/C(=C\C(=O)OCCCCCCCCC(=O)O)C[C@@H]1OC[C@H](C[C@@H]2O[C@H]2[C@@H](C)[C@H](C)O)[C@@H](O)[C@H]1O` belongs “inactive”; to `C=CCc1cc(S(=O)(=O)c2ccc(O)c(CC=C)c2)ccc1O`, 61.1 µM (active); to `O=C(O)/C=C/C(=O)Nc1ccc(S(=O)(=O)Nc2nccs2)cc1`, “inactive”.
Consider `CN1CCN(CCCN2c3ccccc3Sc3ccc(Cl)cc32)CC1`, for which the Potency is 6.68 µM (active).
In the case of `CN1C(=O)C[C@@H](C(=O)N[C@@H](Cc2cnc[nH]2)C(=O)N2CCC[C@H]2C(N)=O)NC1=O`, the Potency result was “inactive”.
